Experimental data taken from PubChem BioAssay.
Active and inactive are the calls of the source.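 The calls were made as follows, unless noted: active = inhibition of the reporter signal at or above 50%; inactive = inhibition below 50%.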

What was measured:
[1] = inhibitors of TNFa-induced NFkB p65 translocation, primary screen, imaging, HUVEC, MLSMR starter and 10KST1 sets (AID 438;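 active = inhibition above 20% together with a positive visual image hit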;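 also: compound added about 3h40 before a 20 min TNFalpha stimulation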;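 as to inhibition: signal is the nuclear over cytoplasmic p65 intensity ratio per well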); details: HUVEC TNFa-induced p65 nuclear translocation; cell count: measured here: nuclei count (cytotoxicity indicator), at 2.08 µM; inhibition: at 2 µM, stronger effect = higher value, 0% TNFa-plus-vehicle, 100% no-TNFa wells
[2] = reduction of polyQ htt aggregates in cells – imaging, exon1htt(103Q)mCFP cells, high-content imaging, primary screen (AID 483;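 active = visual image review flags a hit and inhibition of aggregation exceeds 20%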;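 also: compound exposure lasted 3 days before fixation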;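 as to nuclei count: percent of the per-plate median nuclei count of sample wells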); details: exon1htt(103Q)mCFP cell line, aggregate imaging, at 2 µM; inhibition of aggregation: stronger effect = higher value; nuclei count: measured here: cell count, toxicity
[3] = endothelial E-selectin expression blockers – imaging, HUVEC, immunofluorescence, MLSMR starter and 10KST1 sets, primary screen (AID 487;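 active = visually confirmed hit in the image check and inhibition above 20%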;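 as to inhibition: signal is fraction of cell area covered by stained E-selectin grains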;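 as to nuclei count: 100% = median nuclei count of all wells on the same plate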); details: HUVEC TNFalpha-induced E-selectin immunofluorescence imaging, at 2 µM; inhibition: stronger effect = higher value; nuclei count: measured here: cell number, toxicity
[4] = molecular target: Voltage-gated potassium channel subunit beta-2 (Rattus norvegicus) (UniProt P62483); assay: inhibitors of rat Kvbeta2 reductase activity – biochemical, NADPH fluorescence, primary screen (AID 622;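 active = fluorescence slope higher than the sample average by over 3 SD, cut at about -0.22 in these data, passing the limit was not always enough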;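 also: slope of raw intensity against log time taken from 70 to 1610 s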); details: recombinant KvBeta, 4-cyanobenzaldehyde reduction, at 10 µM, stronger effect = higher value
[5] = molecular target: Voltage-gated potassium channel subunit beta-2 (Rattus norvegicus) (UniProt P62483); assay: enhancers of rat Kvbeta2 NADPH turnover – biochemical, NADPH fluorescence, primary screen (AID 623;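 active = NADPH fluorescence slope more negative than the mean of all samples by about 3 SD, 99.7% confidence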;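 also: fluorescence intensity change per second fitted from 20 to 320 s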); details: Recombinant KvBeta, NADPH fluorescence decrease slope, 10 min; at 10 µM; stronger effect = lower value
[6] = molecular target: Alpha-2C adrenergic receptor (Homo sapiens) (UniProt P18825); assay: compounds altering alpha2C-coupled GIRK flux – cell-based, HEK293 alpha2C/GIRK1/2, thallium flux, primary screen (AID 624;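 active = fluorescence slope after compound addition differing from the mean of all screened samples at 99.7% confidence, in either direction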;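 also: slope of fluorescence ratio to pre-addition baseline per second over 15 to 24 s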); details: thallium flux BTC fluorescence, at 10 µM, actives lie on both sides
[7] = blockers of RIG-like receptor reporter activation – cell-based, Sendai virus stimulus, luciferase, 10K MLSCN set, TLR/RLR signaling modifier project, primary screen (AID 602276;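 active = inhibition at or above 50% at 10 µM; inactive = inhibition below 50%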;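 also: firefly luciferase from ISG56 promoter only with Renilla not read in this screen; 0% = Sendai virus plus DMSO and 100% = medium plus DMSO without virus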); details: HEK293 RL24 IRF3 luciferase reporter, at 10 µM, stronger effect = higher value
[8] = TLR3 IRF3 reporter activation blockers – cell-based, poly I:C stimulus, luciferase, 10K MLSCN set, primary screen (AID 602277); details: HEK293-TLR3 RL24 IRF3 luciferase reporter, at 10 µM, stronger effect = higher value

Alpha-2C adrenergic receptor (Homo sapiens), sequence (P18825 whole entry, looked up): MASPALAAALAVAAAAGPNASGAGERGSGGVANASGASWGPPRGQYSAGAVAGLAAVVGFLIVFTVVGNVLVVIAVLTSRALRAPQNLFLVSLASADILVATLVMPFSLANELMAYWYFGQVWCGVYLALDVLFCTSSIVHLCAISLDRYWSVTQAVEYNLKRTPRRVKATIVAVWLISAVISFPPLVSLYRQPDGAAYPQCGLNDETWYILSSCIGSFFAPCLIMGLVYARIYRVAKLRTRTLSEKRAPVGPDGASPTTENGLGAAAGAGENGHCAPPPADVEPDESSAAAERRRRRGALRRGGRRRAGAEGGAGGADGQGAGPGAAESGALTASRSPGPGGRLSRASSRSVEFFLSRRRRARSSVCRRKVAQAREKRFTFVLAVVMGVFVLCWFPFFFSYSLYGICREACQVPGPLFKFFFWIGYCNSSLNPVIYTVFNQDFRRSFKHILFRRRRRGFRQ
Voltage-gated potassium channel subunit beta-2 (Rattus norvegicus), sequence (P62483 whole entry, looked up): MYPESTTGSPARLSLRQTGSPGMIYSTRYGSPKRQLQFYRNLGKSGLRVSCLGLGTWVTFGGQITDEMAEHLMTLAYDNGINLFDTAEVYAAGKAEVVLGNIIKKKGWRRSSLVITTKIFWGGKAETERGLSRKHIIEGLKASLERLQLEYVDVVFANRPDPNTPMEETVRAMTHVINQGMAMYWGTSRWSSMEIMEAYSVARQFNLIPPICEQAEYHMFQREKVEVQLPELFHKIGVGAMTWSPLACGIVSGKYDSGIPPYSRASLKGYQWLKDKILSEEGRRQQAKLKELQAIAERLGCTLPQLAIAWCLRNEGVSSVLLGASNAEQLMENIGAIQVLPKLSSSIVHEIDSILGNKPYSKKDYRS

| SMILES | cell count [1] | inhibition [1] | inhibition of aggregation [2] | nuclei count [2] | inhibition [3] | nuclei count [3] | fluorescence slope [4] | NADPH fluorescence slope [5] | slope [6] | inhibition [7] | inhibition [8] |
| --- | --- | --- | --- | --- | --- | --- | --- | --- | --- | --- | --- |
| O=C(O)CCNc1nc(-c2ccccc2)nc2ccccc12 | 619 | -7.6% (inactive) | -14.3% (inactive) | 103% | -28.1% (inactive) | 127% | -0.579 (inactive) | 3e-05 (inactive) | 0.00675 (inactive) | -3.96% (inactive) | 7.69% (inactive) |
| O=C(Cn1ncc2c(=O)oc3ccccc3c21)NCCCN1CCCC1=O | 807 | -9.2% (inactive) | 10.5% (inactive) | 84.8% | -33% (inactive) | 116% | -0.576 (inactive) | -1.5e-05 (inactive) | 0.00642 (inactive) | 1.1% (inactive) | 24.5% (inactive) |
| CN(c1ccccc1C(N)=O)S(=O)(=O)c1ccccc1 | 385 | -2.9% (inactive) | -21.8% (inactive) | 95.6% | -266% (inactive) | 108% | -0.355 (inactive) | 1.6e-05 (inactive) | 0.00547 (inactive) | 13% (inactive) | 22.7% (inactive) |
| CCCCP(=O)(CCCC)Cc1ccccc1O | 363 | -1.6% (inactive) | 0.1% (inactive) | 91.9% | -39.4% (inactive) | 97.4% | -0.474 (inactive) | -0.000131 (inactive) | 0.00605 (inactive) | -4.65% (inactive) | 9.82% (inactive) |
| CC(C)(O)C1=NOC(c2ccccc2)C1 (stereo not drawn) | 647 | -6.5% (inactive) | -4.9% (inactive) | 98.5% | -43.3% (inactive) | 99.1% | -0.411 (inactive) | 1.7e-07 (inactive) | 0.00603 (inactive) | 6.77% (inactive) | 22.8% (inactive) |
| CCC(=O)OCCn1c(=O)c2cc3c(=O)n(CCOC(=O)CC)c(=O)c3cc2c1=O | 446 | 0% (inactive) | -19% (inactive) | 94.4% | -44.7% (inactive) | 125% | -0.483 (inactive) | 2.7e-05 (inactive) | 0.00378 (inactive) | -12.3% (inactive) | 6.39% (inactive) |
| CC(=O)Oc1ccc(-c2ccc(C(=O)O)cc2)cc1 | 385 | -6.5% (inactive) | 17.9% (inactive) | 99.6% | 35.1% (inactive) | 102% | -0.315 (inactive) | -7.2e-06 (inactive) | 0.00672 (inactive) | 4.99% (inactive) | 14.8% (inactive) |
| c1ccc2c(c1)CC(N1CCCCC1)c1ccccc1N2 (stereo not drawn) | 631 | -6.3% (inactive) | 10.2% (inactive) | 107% | -26.5% (inactive) | 83.5% | -0.41 (inactive) | -0.000142 (inactive) | 0.00466 (inactive) | 10.1% (inactive) | 24.1% (inactive) |
| CCS(=O)(=O)N1CCCC(C(=O)NCCc2ccc(OC)c(OC)c2)C1 (stereo not drawn) | 709 | -12.8% (inactive) | -9.5% (inactive) | 111% | 45.8% (inactive) | 109% | -0.43 (inactive) | 4.5e-06 (inactive) | 0.00594 (inactive) | -5.06% (inactive) | -6.59% (inactive) |
| COC(=O)c1cn(NC(=O)C2CCCO2)c(=O)c2ccccc12 (stereo not drawn) | 415 | -2.5% (inactive) | 12.6% (inactive) | 103% | -39.1% (inactive) | 89.7% | -0.462 (inactive) | -3.7e-05 (inactive) | 0.0068 (inactive) | 11.6% (inactive) | 20.9% (inactive) |
| CC(Oc1ccccc1)C(=O)NC1CC(C)(C)NC(C)(C)C1 (stereo not drawn) | 386 | 0.2% (inactive) | 4.3% (inactive) | 89.9% | 13.8% (inactive) | 102% | -0.261 (inactive) | -3.5e-05 (inactive) | 0.00587 (inactive) | 17.4% (inactive) | 26.2% (inactive) |
| Cc1nc(C)c(C(=O)C2=C(O)C(=O)N(CCCn3ccnc3)C2c2ccccc2)s1 (stereo not drawn) | 481 | 4% (inactive) | 11.4% (inactive) | 89% | 39.5% (inactive) | 88.2% | -0.394 (inactive) | 1.3e-05 (inactive) | 0.00668 (inactive) | -7.2% (inactive) | -4.54% (inactive) |
| COC(=O)Cn1c(=O)c2c(nc(Br)n2CC(=O)OC)n(C)c1=O | 640 | 6.7% (inactive) | -0.4% (inactive) | 103% | 24.8% (inactive) | 101% | -0.406 (inactive) | -1.4e-05 (inactive) | 0.00483 (inactive) | 9.82% (inactive) | 7.4% (inactive) |
| CN(C)S(=O)(=O)c1ccc2c(c1)c(=O)c(C(=O)NCCCN1CCCCCC1)cn2C | 707 | -2.8% (inactive) | 4.4% (inactive) | 101% | -51.2% (inactive) | 106% | -0.601 (inactive) | -3.3e-05 (inactive) | 0.00602 (inactive) | 0.741% (inactive) | 31.9% (inactive) |
| O=C(Nc1ccncc1)C1c2ccccc2Oc2ccccc21 | 722 | 2.8% (inactive) | 1.3% (inactive) | 90.9% | 19.9% (inactive) | 102% | -0.201 (inactive) | -1e-05 (inactive) | 0.0059 (inactive) | 12.2% (inactive) | 17.7% (inactive) |
| O=c1c2cc(N3CCOCC3)ccc2[nH]c(=S)n1CCCN1CCCCC1 | 522 | 6.2% (inactive) | -8.5% (inactive) | 121% | -2.6% (inactive) | 106% | -0.0837 (active) | 8.7e-06 (inactive) | 0.00508 (inactive) | -10.1% (inactive) | 23.3% (inactive) |
| C/C=C(\C)c1nnc(NC(=O)OCC)s1 | 743 | -5% (inactive) | -16% (inactive) | 115% | -52% (inactive) | 110% | -0.342 (inactive) | -5.8e-05 (inactive) | 0.00534 (inactive) | -36.1% (inactive) | -51.1% (inactive) |
| Cc1ccc(NC(=O)CN2CC(C)SC2=NC2CCCCC2)cc1 (stereo not drawn) | 519 | 10.1% (inactive) | -7.2% (inactive) | 109% | -38.8% (inactive) | 112% | -0.514 (inactive) | -4.1e-05 (inactive) | 0.00585 (inactive) | 17.3% (inactive) | 13.9% (inactive) |
| O=C(CCCCn1c(=O)c2ccccc2n(Cc2ccc(Cl)cc2)c1=O)NCc1ccco1 | 613 | -7.3% (inactive) | -8.5% (inactive) | 81.8% | -95.8% (inactive) | 110% | -0.466 (inactive) | -1.3e-05 (inactive) | 0.00636 (inactive) | 45.2% (inactive) | 33.2% (inactive) |
| CCc1nnc(-n2nc(C)cc2-c2ccccc2)n1N | 648 | -2.4% (inactive) | 0.6% (inactive) | 104% | -20.7% (inactive) | 109% | -0.551 (inactive) | 2.6e-05 (inactive) | 0.00642 (inactive) | 15.3% (inactive) | 22.1% (inactive) |
| CCOC(=O)c1ccc(NS(=O)(=O)c2cccc3nsnc23)cc1 | 387 | -6.2% (inactive) | 18.9% (inactive) | 83.1% | -63.9% (inactive) | 104% | -0.409 (inactive) | 4.3e-05 (inactive) | 0.00792 (inactive) | -5.26% (inactive) | 0.648% (inactive) |
| COc1ccc(N(CC(=O)Nc2ccc3c(c2)OCO3)S(=O)(=O)c2c(C)nn(C)c2C)cc1 | 538 | 11.9% (inactive) | 17.9% (inactive) | 51% | -46% (inactive) | 105% | -0.57 (inactive) | -4.5e-06 (inactive) | 0.00577 (inactive) | 10.2% (inactive) | 17.3% (inactive) |
| O=C(CC(SCCO)c1ccc2c(c1)OCO2)c1ccco1 (stereo not drawn) | 538 | -10.2% (inactive) | -17.3% (inactive) | 114% | -60.6% (inactive) | 128% | -0.602 (inactive) | -5.3e-06 (inactive) | 0.00625 (inactive) | -31.1% (inactive) | -69.6% (inactive) |
| CC1(C)CC(=O)C2=C(C1)OC(N)=C(C#N)C2C1CC=CCC1 (stereo not drawn) | 569 | 2.4% (inactive) | 1.3% (inactive) | 119% | -52% (inactive) | 89.2% | -0.556 (inactive) | -1.7e-05 (inactive) | 0.00554 (inactive) | 16% (inactive) | 22.1% (inactive) |
| O=C(CCn1c(=O)oc2ccccc21)NCc1ccco1 | 686 | -5.9% (inactive) | -10% (inactive) | 104% | -32.5% (inactive) | 127% | -0.598 (inactive) | -5.1e-05 (inactive) | 0.00749 (inactive) | -5.54% (inactive) | 6.8% (inactive) |
| CCN(CC)c1ccc2cc(-c3nc4ccccc4[nH]3)c(=O)oc2c1 | 437 | 11.7% (inactive) | 90.2% (active) | 98.9% | -74.3% (inactive) | 116% | -0.313 (inactive) | 4.5e-05 (inactive) | 0 (active) | 20.9% (inactive) | 32.6% (inactive) |
| CC1(C)CC(=O)C2=C(C1)NC(=O)CC2c1ccc(N(CCC#N)CCC#N)cc1 (stereo not drawn) | 432 | 5.9% (inactive) | -2.1% (inactive) | 109% | 21.1% (inactive) | 116% | -0.376 (inactive) | 6.8e-05 (inactive) | 0.00771 (inactive) | 1.16% (inactive) | 17.9% (inactive) |
| O=C1CCc2cc(S(=O)(=O)N3CCC(C(=O)NCc4ccccn4)CC3)ccc2N1 | 599 | 0% (inactive) | 32.3% (inactive) | 115% | -26.3% (inactive) | 110% | -0.578 (inactive) | 1.3e-05 (inactive) | 0.00666 (inactive) | 13.9% (inactive) | 14.7% (inactive) |
